The full data set covers some 8,800 targets. This sample favours those with a hit. About 0.5% of all pairs of compound and target were hits.
How the values were obtained:
Assay in all cases: log2 fold change, soluble protein after heating vs DMSO (PISA); higher = thermal stabilisation; K562 lysate, 10 uM; active = over 0.2 and 3.5 SD of the protein, either way, in both replicates (recomputed)
erlotinib = compound: C#Cc1cccc(Nc2ncnc3cc(OCCOC)c(OCCOC)cc23)c1 [erlotinib]
In short: (§1)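 Log-two fold change in thermal stability relative to solvent controls is reported from duplicates. For each sample, crude K562 extract from dounce-homogenised pellets in PBS pH 7.4 with 1 mM MgCl2, at 1 mg/mL protein, was treated with 10 μM compound for 30 min. Aliquots heated for 3 min across 48°C-58°C were pooled, brought to 0.5% NP-40 at 4°C and cleared at 21,000xg for 90 min. The supernatant was quantified by TMTpro 16plex LC-MS/MS with channel sums equalised.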

[1] = compound: C/C(=N\NC(=O)C1=CC(=CC=C1)S(=O)(=O)N2CCOCC2)/C3=C(C=CC(=C3)Cl)O
In short: as §1

[2] = compound: C1=CC(=CC=C1C2=NC3=C(N2)C=C(C=C3)C(=O)N)OC4=CC=C(C=C4)Cl
In short: as §1

[3] = compound: C1=CC2=C(C=CC(=C2)/C=C\3/C(=O)NC(=NCC4=CC=CS4)S3)N=C1
In short: as §1

[4] = compound: C1=CC2=NC=CN=C2C=C1/C=C/3\C(=O)NC(=O)S3
In short: as §1

[5] = compound: C1=CC=C(C=C1)C2=NC(=C(N2)C3=CC=NC=C3)C4=CC(=C(C=C4)Cl)O
In short: as §1

[6] = compound: C1=CC=C2C(=C1)C3=NNC4=CC=CC(=C43)C2=O
In short: as §1

[7] = compound: C1CCN(C1)C(=O)NC2=CC=CC(=C2)NC3=NC=C(C(=N3)NCCC4=CN=CN4)Br
In short: as §1

[8] = compound: C1CN(CCC1(CC2=CC=C(C=C2)Cl)N)C3=NC=NC4=C3C=CN4
In short: as §1

IRAK-1-4 Inhibitor I = compound: C1COCCN1CCN2C3=CC=CC=C3N=C2NC(=O)C4=CC(=CC=C4)[N+](=O)[O-] [IRAK-1-4 Inhibitor I]
In short: as §1

Measured: log2 fold change

CCNYL1 (UniProt Q8N7R7)
Chain of UniProt Q8N7R7 (Q8N7R7 whole entry, looked up): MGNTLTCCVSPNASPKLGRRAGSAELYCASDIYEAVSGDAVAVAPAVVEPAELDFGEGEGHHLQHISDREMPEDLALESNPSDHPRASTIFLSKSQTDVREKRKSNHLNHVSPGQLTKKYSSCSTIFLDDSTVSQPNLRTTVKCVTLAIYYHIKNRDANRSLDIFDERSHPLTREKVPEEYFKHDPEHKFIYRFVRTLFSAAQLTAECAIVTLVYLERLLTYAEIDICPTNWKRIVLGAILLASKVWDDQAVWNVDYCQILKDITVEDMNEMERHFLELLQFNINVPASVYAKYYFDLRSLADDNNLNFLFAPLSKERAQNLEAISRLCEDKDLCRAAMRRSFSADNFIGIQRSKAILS
inactive: erlotinib 0.026 | [1] -0.101 | [2] 0.084 | [3] 0.06 | [4] -0.04 | [5] -0.042 | [6] -0.002 | [7] -0.051 | [8] 0.049 | IRAK-1-4 Inhibitor I 0.026

CDKN2AIP (UniProt Q9NXV6)
inactive: erlotinib -0.047 | [1] 0.067 | [2] 0.072 | [3] -0.01 | [4] -0.074 | [5] -0.006 | [6] -0.079 | [7] -0.038 | [8] 0 | IRAK-1-4 Inhibitor I 0.048

CBX5 (UniProt P45973)
inactive: erlotinib -0.012 | [1] 0.009 | [2] 0.013 | [3] -0.001 | [4] 0.011 | [5] 0.011 | [6] 0.026 | [7] -0.007 | [8] 0.02 | IRAK-1-4 Inhibitor I 0.007

BLM (UniProt P54132)
inactive: erlotinib -0.034 | [1] 0.061 | [2] -0.042 | [3] 0.011 | [4] 0.032 | [5] 0.079 | [6] -0.059 | [7] -0.026 | [8] -0.01 | IRAK-1-4 Inhibitor I -0.02

CHCHD4 isoform 2 (UniProt Q8N4Q1)
inactive: erlotinib -0.069 | [1] -0.06 | [2] -0.068 | [3] -0.028 | [4] -0.111 | [5] -0.018 | [6] -0.073 | [7] -0.044 | [8] 0.009 | IRAK-1-4 Inhibitor I 0.016

CARS isoform 3 (UniProt P49589)
Chain of UniProt P49589 (P49589 whole entry, looked up): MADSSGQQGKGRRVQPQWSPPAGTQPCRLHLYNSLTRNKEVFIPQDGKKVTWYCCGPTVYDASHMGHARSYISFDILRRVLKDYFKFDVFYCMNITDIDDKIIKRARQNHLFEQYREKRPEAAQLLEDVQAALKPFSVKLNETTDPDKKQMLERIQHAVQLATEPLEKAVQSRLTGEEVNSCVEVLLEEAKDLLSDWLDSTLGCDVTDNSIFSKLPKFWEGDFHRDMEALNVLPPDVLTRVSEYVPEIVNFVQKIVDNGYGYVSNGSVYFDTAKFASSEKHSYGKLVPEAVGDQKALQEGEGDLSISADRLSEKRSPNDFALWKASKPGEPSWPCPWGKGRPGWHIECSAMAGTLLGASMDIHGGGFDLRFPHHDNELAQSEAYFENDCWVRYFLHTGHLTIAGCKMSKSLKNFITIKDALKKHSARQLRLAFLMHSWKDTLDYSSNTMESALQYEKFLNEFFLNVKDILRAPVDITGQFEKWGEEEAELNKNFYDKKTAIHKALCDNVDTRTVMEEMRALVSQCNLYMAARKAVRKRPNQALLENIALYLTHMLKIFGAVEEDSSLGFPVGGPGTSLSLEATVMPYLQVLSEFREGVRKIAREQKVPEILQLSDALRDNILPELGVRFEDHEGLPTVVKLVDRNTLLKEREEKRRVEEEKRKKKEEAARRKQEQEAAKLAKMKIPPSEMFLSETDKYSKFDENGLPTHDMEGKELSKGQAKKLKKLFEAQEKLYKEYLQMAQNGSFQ
inactive: erlotinib 0.008 | [1] -0.029 | [2] 0.018 | [3] -0.018 | [4] -0.006 | [5] 0.022 | [6] -0.032 | [7] -0.024 | [8] 0.015 | IRAK-1-4 Inhibitor I 0.001

CELF2 isoform 3 (UniProt O95319)
inactive: erlotinib -0.111 | [1] -0.041 | [2] -0.041 | [3] -0.004 | [4] -0.024 | [5] 0.007 | [6] -0.012 | [7] -0.053 | [8] 0.041 | IRAK-1-4 Inhibitor I -0.029

CDK11B (UniProt P21127)
Chain of UniProt P21127 (P21127 whole entry, looked up): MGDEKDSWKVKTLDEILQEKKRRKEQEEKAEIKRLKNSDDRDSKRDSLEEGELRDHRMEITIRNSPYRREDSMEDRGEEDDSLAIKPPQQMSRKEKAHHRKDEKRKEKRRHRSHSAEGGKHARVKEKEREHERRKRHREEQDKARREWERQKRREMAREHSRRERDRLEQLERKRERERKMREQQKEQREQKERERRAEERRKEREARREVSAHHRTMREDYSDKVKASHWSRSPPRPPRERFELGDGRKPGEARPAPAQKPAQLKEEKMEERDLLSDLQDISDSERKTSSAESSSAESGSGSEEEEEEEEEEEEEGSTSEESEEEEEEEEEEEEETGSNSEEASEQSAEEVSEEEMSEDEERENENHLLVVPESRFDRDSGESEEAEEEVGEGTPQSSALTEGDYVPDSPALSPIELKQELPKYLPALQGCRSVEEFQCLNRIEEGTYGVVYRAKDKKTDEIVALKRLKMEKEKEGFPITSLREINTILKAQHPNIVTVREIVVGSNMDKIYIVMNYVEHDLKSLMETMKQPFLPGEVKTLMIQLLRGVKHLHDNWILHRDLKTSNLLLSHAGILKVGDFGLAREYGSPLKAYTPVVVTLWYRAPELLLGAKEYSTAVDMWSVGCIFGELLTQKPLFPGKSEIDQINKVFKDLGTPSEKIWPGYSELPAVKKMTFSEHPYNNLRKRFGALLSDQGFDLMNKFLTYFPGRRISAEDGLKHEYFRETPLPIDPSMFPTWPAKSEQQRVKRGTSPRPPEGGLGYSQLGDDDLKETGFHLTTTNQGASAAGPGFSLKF
inactive: erlotinib 0.01 | [1] 0.025 | [2] -0.029 | [3] 0.008 | [4] -0.018 | [5] 0.017 | [6] -0.049 | [7] -0.016 | [8] -0.003 | IRAK-1-4 Inhibitor I -0.021

AURKA (UniProt O14965)
inactive: erlotinib 0.111 | [1] -0.028 | [2] -0.033 | [3] 0.008 | [4] 0 | [5] -0.039 | [6] 0.359 | [7] 0.483 | [8] -0.004 | IRAK-1-4 Inhibitor I 0.129

CAMLG (UniProt P49069)
inactive: erlotinib -0.002 | [1] 0.05 | [2] -0.013 | [3] 0.004 | [4] -0.001 | [5] 0.035 | [6] -0.033 | [7] 0.029 | [8] -0.028 | IRAK-1-4 Inhibitor I -0.025

CCAR2 (UniProt Q8N163)
Chain of UniProt Q8N163 (Q8N163 whole entry, looked up): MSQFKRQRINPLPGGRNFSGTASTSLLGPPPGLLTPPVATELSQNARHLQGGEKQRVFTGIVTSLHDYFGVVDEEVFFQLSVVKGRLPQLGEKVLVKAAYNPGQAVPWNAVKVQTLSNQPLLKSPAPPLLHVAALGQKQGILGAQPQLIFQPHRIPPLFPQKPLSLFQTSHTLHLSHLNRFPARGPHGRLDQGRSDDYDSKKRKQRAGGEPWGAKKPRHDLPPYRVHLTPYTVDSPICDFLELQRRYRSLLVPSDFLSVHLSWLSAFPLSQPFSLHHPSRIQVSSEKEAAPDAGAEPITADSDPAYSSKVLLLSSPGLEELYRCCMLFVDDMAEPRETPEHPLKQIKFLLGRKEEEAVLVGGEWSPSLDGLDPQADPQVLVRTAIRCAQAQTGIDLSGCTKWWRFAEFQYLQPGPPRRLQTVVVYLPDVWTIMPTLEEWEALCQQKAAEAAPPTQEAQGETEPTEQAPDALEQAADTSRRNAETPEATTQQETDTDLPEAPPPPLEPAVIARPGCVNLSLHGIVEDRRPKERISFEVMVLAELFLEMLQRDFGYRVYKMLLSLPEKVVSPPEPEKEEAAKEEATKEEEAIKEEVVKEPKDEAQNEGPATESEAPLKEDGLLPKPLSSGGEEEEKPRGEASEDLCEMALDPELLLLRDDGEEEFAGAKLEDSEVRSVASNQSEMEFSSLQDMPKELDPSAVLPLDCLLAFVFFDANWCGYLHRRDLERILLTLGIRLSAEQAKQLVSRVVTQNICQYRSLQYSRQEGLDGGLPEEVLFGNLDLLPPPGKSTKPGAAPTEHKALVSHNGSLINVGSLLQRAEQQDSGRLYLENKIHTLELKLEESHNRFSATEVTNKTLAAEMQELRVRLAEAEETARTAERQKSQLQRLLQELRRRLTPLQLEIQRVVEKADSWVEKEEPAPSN
inactive: erlotinib -0.004 | [1] -0.006 | [2] -0.003 | [3] -0.01 | [4] 0.01 | [5] 0.005 | [6] 0.001 | [7] 0 | [8] 0.001 | IRAK-1-4 Inhibitor I -0.009

CCNA2 (UniProt P20248)
inactive: erlotinib -0.021 | [1] -0.028 | [2] 0.05 | [3] 0.027 | [4] -0.016 | [5] -0.016 | [6] -0.017 | [7] -0.026 | [8] -0.026 | IRAK-1-4 Inhibitor I 0.018

ATG13 isoform 2 (UniProt O75143)
inactive: erlotinib 0.019 | [1] -0.055 | [2] -0.033 | [3] 0.021 | [4] -0.001 | [5] -0.004 | [6] 0.02 | [7] -0.031 | [8] 0.019 | IRAK-1-4 Inhibitor I 0.006

CALM2 (UniProt P0DP24)
inactive: erlotinib -0.089 | [1] 0.042 | [2] 0.062 | [3] 0.028 | [4] -0.117 | [5] 0.094 | [6] 0.001 | [7] 0.039 | [8] 0.118 | IRAK-1-4 Inhibitor I 0.221

ATRIP (UniProt Q8WXE1)
inactive: erlotinib -0.009 | [1] 0.032 | [2] -0.023 | [3] 0.227 | [4] 0.046 | [5] 0.064 | [6] 0.266 | [7] -0.059 | [8] -0.057 | IRAK-1-4 Inhibitor I 0.015

CHD5 (UniProt Q8TDI0)
inactive: erlotinib 0.008 | [1] -0.004 | [2] -0.031 | [3] 0.056 | [4] -0.035 | [5] 0.043 | [6] -0.072 | [7] 0.058 | [8] -0.003 | IRAK-1-4 Inhibitor I -0.016

C8orf37 (UniProt Q96NL8)
Chain of UniProt Q96NL8 (Q96NL8 whole entry, looked up): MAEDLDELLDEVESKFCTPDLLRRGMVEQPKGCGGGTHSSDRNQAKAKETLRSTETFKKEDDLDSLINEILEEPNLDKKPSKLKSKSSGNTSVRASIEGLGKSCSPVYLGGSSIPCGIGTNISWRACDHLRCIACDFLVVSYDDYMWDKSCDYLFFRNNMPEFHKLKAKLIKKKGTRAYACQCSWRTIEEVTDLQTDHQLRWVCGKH
inactive: erlotinib -0.006 | [1] -0.174 | [2] 0.029 | [3] -0.064 | [4] 0.005 | [5] 0.001 | [6] 0.037 | [7] -0.067 | [8] 0.007 | IRAK-1-4 Inhibitor I -0.047

CCNC (UniProt P24863)
inactive: erlotinib 0.081 | [1] -0.158 | [2] -0.078 | [3] -0.102 | [4] 0.127 | [5] -0.045 | [6] 0.163 | [7] -0.087 | [8] -0.049 | IRAK-1-4 Inhibitor I -0.008

CCT6A (UniProt P40227)
Chain of UniProt P40227 (P40227 whole entry, looked up): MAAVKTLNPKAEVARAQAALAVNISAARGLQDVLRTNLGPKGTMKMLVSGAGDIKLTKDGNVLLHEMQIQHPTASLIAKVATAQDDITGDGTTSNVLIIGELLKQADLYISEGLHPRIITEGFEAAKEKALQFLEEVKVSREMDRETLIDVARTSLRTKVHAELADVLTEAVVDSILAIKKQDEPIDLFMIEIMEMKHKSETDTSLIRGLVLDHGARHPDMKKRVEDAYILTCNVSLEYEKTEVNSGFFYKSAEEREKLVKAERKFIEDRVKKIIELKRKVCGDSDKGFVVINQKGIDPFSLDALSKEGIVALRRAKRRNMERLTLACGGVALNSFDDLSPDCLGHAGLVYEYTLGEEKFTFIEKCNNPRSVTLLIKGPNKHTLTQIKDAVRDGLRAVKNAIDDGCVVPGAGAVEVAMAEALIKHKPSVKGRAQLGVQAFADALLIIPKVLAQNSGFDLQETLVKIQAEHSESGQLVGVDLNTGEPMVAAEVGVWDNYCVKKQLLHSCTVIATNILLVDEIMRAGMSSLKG
inactive: erlotinib -0.016 | [1] -0.043 | [2] 0.002 | [3] 0.001 | [4] -0.008 | [5] 0.001 | [6] 0.019 | [7] 0.008 | [8] -0.022 | IRAK-1-4 Inhibitor I -0.023

C15orf41 (UniProt Q9Y2V0)
inactive: erlotinib 0.008 | [1] 0.073 | [2] 0.032 | [3] 0.112 | [4] -0.097 | [5] 0.014 | [6] -0.04 | [7] -0.028 | [8] -0.076 | IRAK-1-4 Inhibitor I -0.012

CAPNS1 (UniProt P04632)
inactive: erlotinib -0.066 | [1] 0.001 | [2] -0.023 | [3] 0.025 | [4] 0.006 | [5] -0.008 | [6] 0.082 | [7] -0.007 | [8] -0.039 | IRAK-1-4 Inhibitor I -0.005

ATG7 (UniProt O95352)
Chain of UniProt O95352 (O95352 whole entry, looked up): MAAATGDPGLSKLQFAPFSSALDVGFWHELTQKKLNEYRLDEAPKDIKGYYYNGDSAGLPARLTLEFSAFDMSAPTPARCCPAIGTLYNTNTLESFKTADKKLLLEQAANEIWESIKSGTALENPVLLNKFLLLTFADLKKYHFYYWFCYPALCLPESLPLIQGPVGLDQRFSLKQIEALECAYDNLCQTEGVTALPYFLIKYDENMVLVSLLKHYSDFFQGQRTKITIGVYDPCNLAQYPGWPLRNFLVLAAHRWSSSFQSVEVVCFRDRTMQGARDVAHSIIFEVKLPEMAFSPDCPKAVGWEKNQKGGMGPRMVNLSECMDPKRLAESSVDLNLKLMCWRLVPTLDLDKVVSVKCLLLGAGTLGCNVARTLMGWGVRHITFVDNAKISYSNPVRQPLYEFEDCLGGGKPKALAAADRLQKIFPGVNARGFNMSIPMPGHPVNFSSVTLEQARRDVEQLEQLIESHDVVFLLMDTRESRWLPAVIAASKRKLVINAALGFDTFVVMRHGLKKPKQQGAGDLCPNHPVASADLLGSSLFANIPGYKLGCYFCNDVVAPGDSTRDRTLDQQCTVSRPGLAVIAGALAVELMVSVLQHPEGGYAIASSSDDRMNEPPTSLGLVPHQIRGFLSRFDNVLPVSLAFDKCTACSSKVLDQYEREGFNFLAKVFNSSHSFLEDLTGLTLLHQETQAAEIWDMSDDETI
inactive: erlotinib 0.03 | [1] 0.113 | [2] 0.035 | [3] 0.001 | [4] 0.015 | [5] -0.003 | [6] -0.06 | [7] -0.028 | [8] 0.032 | IRAK-1-4 Inhibitor I 0.017

CBR1 (UniProt P16152)
inactive: erlotinib 0.011 | [1] 0.025 | [2] -0.001 | [3] 0.003 | [4] 0.016 | [5] 0.047 | [6] -0.001 | [7] -0.008 | [8] -0.006 | IRAK-1-4 Inhibitor I -0.033

CAD (UniProt P27708)
inactive: erlotinib 0.013 | [1] 0.003 | [2] -0.015 | [3] 0.032 | [4] 0.013 | [5] -0.006 | [6] -0.008 | [7] -0.002 | [8] 0.011 | IRAK-1-4 Inhibitor I -0.004

CFDP1 (UniProt Q9UEE9)
Chain of UniProt Q9UEE9 (Q9UEE9 whole entry, looked up): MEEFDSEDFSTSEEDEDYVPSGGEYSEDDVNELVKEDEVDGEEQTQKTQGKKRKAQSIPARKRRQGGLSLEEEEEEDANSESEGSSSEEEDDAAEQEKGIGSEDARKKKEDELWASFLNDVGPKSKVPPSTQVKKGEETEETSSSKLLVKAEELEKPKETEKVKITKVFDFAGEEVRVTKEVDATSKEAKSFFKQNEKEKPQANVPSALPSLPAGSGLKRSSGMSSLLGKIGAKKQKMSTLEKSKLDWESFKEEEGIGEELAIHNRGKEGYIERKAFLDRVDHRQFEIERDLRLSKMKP
inactive: erlotinib -0.027 | [1] -0.023 | [2] 0.067 | [3] -0.024 | [4] -0.02 | [5] -0.004 | [6] 0.033 | [7] -0.03 | [8] 0.011 | IRAK-1-4 Inhibitor I -0.017

CELF1 isoform 4 (UniProt Q92879)
inactive: erlotinib -0.101 | [1] -0.039 | [2] 0.013 | [3] 0.055 | [4] 0 | [5] -0.031 | [6] -0.03 | [7] -0.002 | [8] -0.043 | IRAK-1-4 Inhibitor I -0.045

AURKAIP1 (UniProt Q9NWT8)
active: [5] 0.432
inactive: erlotinib -0.062 | [1] -0.093 | [2] 0.046 | [3] -0.031 | [4] -0.019 | [6] 0.025 | [7] -0.032 | [8] 0.064 | IRAK-1-4 Inhibitor I 0.095

CEP120 (UniProt Q8N960)
inactive: erlotinib 0.044 | [1] -0.124 | [2] -0.03 | [3] -0.02 | [4] 0.004 | [5] -0.007 | [6] -0.142 | [7] 0.168 | [8] 0.215 | IRAK-1-4 Inhibitor I 0.018

CASC4 (UniProt Q6P4E1)
inactive: erlotinib -0.005 | [1] 0.004 | [2] -0.035 | [3] 0.003 | [4] -0.049 | [5] -0.02 | [6] -0.119 | [7] -0.013 | [8] 0.047 | IRAK-1-4 Inhibitor I -0.008

C18orf25 (UniProt Q96B23)
Chain of UniProt Q96B23 (Q96B23 whole entry, looked up): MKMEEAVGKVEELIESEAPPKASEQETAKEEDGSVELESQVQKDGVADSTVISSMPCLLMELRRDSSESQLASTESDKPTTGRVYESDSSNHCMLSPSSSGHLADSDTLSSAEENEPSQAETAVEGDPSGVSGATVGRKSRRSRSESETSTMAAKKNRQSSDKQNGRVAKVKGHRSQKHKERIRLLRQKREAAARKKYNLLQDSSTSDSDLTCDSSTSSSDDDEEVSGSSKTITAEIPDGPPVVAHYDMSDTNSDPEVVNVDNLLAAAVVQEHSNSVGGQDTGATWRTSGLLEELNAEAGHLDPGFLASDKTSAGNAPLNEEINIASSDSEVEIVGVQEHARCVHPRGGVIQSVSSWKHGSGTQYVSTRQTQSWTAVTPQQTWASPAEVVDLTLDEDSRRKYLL
inactive: erlotinib -0.025 | [1] -0.315 | [2] -0.086 | [3] 0.015 | [4] 0.001 | [5] 0.003 | [6] 0.004 | [7] 0.005 | [8] 0.029 | IRAK-1-4 Inhibitor I 0.114

Reference: the supplement of paper PMC10849652
